Assay results from PubChem BioAssay AID1789 (The Scripps Research Institute Molecular Screening Center, 2009).
“And” between values parts separate entries of the source, which are not always exact repeats. Equal entries are not always repeated. Among all 290,000 compounds or so, about 2,700 (0.93%) were called active. Only a selection was taken, and actives are over-represented in it overall. Values without a mark were called inactive.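 The calls were made as follows: active = inhibition above the screen-wide mean plus 3 SD, computed separately per campaign (cut at about 16% in these data); inactive = the rest.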

tested on: Heat shock protein HSP 90 (rabbit reticulocyte lysate; luciferase refolding); assay: inhibitors of HSP90 chaperone activity – cell lysate, luminescence, primary screen (AID 1789); settings: 3 h, at 5.6 µM, active compounds read high;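 also: 0% = DMSO wells and 100% = 60 µM geldanamycin wells; inhibitors lower the luminescence because luciferase stays unfolded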

| SMILES | inhibition |
| --- | --- |
| CCN1CCN(Cc2nc3c(c(=O)n(C)c(=O)n3C)n2CC(=O)c2ccccc2)CC1 | 0.91% |
| O=C(/C=C/c1cccc([N+](=O)[O-])c1)N1CCN(Cc2ccccc2)CC1 | -2.98% |
| CN1CCN(CCNC(=O)Nc2ccccc2[N+](=O)[O-])CC1 | -4.79% |
| CCN(C(=O)COc1ccc(C(=O)c2ccccc2)cc1)c1ccccc1 | 2.9% |
| O=C(O)c1cccc(N=NN2CCCCCC2)c1 | 37.5% (active) |
| Cc1ccc(SCC(=O)NNC(=O)c2ccc(S(C)(=O)=O)cc2)cc1 | 2.29% |
| C/C(=N\NC(=S)NC1CCCCC1)c1ccc(C)o1 | 19.9% (active) |
| O=C(COC(=O)/C=C/c1cccs1)NC1CCCCC1 | 1.87% |
| Cc1ccc(NC(=O)c2csc3c2CCCC3)cc1 | 1.71% |
| O=C(Nc1cccc(S(=O)(=O)Nc2ccc(Cl)cc2)c1)c1ccc2c(c1)OCCO2 | -6.31% |
| Clc1ccc2nc(CSc3ccccc3)cn2c1 | 25.5% (active) |
| COc1ccc2cc(S(=O)(=O)Nc3ccccn3)ccc2c1 | -2.45% |
| CC(NC(=O)COc1ccccc1)C(=O)NC1=NCCS1 (stereo unspecified) | -0.56% |
| Oc1ccc2ccccc2c1N=Nc1nccs1 | 16.9% (active) |
| O=C(Nc1ccc(CN2CCOCC2)cc1)c1cc(Cl)ccc1Cl | -0.42% |
| COc1cccc(NC(=O)C/C(C)=N/NC(=O)C2CCCCC2)c1 | -2.92% |
| Cn1c(=O)c2c(nc(CN3CCOCC3)n2Cc2ccccc2)n(C)c1=O | 8.36% |
| CCc1ccccc1NC(=O)[C@@H]1CCC(=O)N1C1OC(=O)c2c1ccc(OC)c2OC (stereo partly specified) | -1.1% |
| NC(=O)Cc1ccc2sc(-c3ccccc3)nc2c1 | 16.4% (active) |
| COc1ccccc1-c1cnn2c(N3CCOCC3)cc(C)nc12 | 3.53% |
| CCc1ccccc1OCC(=O)Nc1ccc2c(c1)OCCO2 | -5.09% |
| COc1ccc(OC)c(NC(=O)c2ccc3c(c2)CCN3S(C)(=O)=O)c1 | -4.49% |
| Cc1ccc(-n2c(SCC(=O)Nc3ncc(Cl)cc3Cl)nc3ccccc32)cc1 | 19.5% (active) |
| Cc1csc(SCC(=O)Nc2sccc2C#N)n1 | 17.4% (active) |

| SMILES | inhibition |
| --- | --- |
| COc1ccc(/C(C)=N\NC(=O)c2ccc(-c3ccccc3)cc2)c(F)c1 | -2.33% |
| Cc1ccc(C)c(OCc2cc(C(=O)N3CCN(c4cnccn4)CC3)no2)c1 | -6.08% |
| CCN(CC)Cc1nc2sc(C)c(C)c2c(=O)[nH]1 | 2.4% |
| COc1cc2ccccc2cc1C(=O)Nc1nc(C)c(C(C)=O)s1 | 10.7% |
| CC(=O)N1CCN(CC(C)(C)NS(=O)(=O)c2ccc(C)cc2)CC1 | -0.75% |
| COc1ccc(Cl)cc1NC(=O)c1cccc(N2C(=O)C3CC=CCC3C2=O)c1 (stereo unspecified) | -3.52% |
| O=C1c2ccccc2C(Nc2ccc3c(c2)OCCO3)N1Cc1ccco1 (stereo unspecified) | 16.6% (active) |
| COc1cc(/C=N/NC(=O)c2ccccc2)ccc1OS(=O)(=O)c1ccccc1 | -0.09% |
| CCN(CC)CCNc1nc(-c2ccc(OC(F)F)cc2)c(C)s1 | 1.64% |
| Cc1ccc(NC(=O)Cn2nc(C)c3ccccc3c2=O)c(C)c1 | -0.05% |
| CC(C)CNC(=O)CC(c1ccccc1)c1c(O)ccc2ccccc12 (stereo unspecified) | -0.94% |
| COc1ccc(Cc2cc(-c3ccc(F)cc3)n[nH]c2=O)cc1 | -1.15% |
| O=C(Nc1ccccc1C(=O)O)c1ccc(N2C(=O)C3CC=CCC3C2=O)cc1 (stereo unspecified) | 19.6% (active) |
| C=C(C)COc1ccc(-c2ncncc2-c2ccc(OC)cc2)c(O)c1 | 3.58% |
| O=C(/C=C/c1cnc2ccccc2n1)NC1CCCCCC1 | -4.23% |
| CCN(C(=O)Cc1c(C(=O)O)n(CC)c2ccccc12)c1ccccc1C | -6.6% |
| Cc1nc2cc(NC(=O)Nc3cccc(F)c3)ccc2n1C | 42.2% (active) |
| CNC(=O)CN1C(=O)NC(c2ccccc2)(c2ccccc2)C1=O | 3.3% |
| Cc1nn(Cc2ccccc2)c(Cl)c1C(=O)OC1CCOC1=O (stereo unspecified) | -0.01% |
| O=S(=O)(Cc1cc(Cl)nc(-c2cccnc2)n1)c1ccccc1 | -1.01% |
| COc1ccc(N2CCN(C(=O)c3cn(C)c4ccc(S(=O)(=O)N5CCOCC5)cc4c3=O)CC2)cc1 | -3.81% |
| CCc1nc(SCC(=O)Nc2ccccc2OC)n[nH]1 | 37.9% (active) |
| Cc1cc(C)nc(S/C=C/C(=O)c2ccccc2)n1 | 34.3% (active) |
| CC(C)CNC(=O)/C=C/C(=O)O | 0.58% and -0.1% |

| SMILES | inhibition |
| --- | --- |
| O=C1CCC(C(=O)N2CCC(O)(c3ccccc3)CC2)CN1CCc1ccccc1 (stereo unspecified) | -4.78% |
| CC(=O)c1ccc(NC(=O)c2cc(-c3cccs3)on2)cc1 | -4.55% |
| Nc1ccc(-c2nnc(-c3ccccc3)o2)cc1 | 20.3% (active) |
| COc1ccc(Cl)cc1NC(=O)CN1CCN(C(=O)N2CCOCC2)CC1 | -1.78% |
| O=C(Cc1ccccc1)Nc1ccc(C(=O)Nc2ccccc2C(=O)O)cc1 | 2.96% |
| O=C(Oc1cccc(O)c1)C1CCCCC1 | 2.03% |
| COc1cccc(/C=C2\C=C(c3ccc(C)cc3)OC2=O)c1OC(C)=O | -2.84% |
| Cc1cccc(C(=O)NCCCN(C)CCCNC(=O)c2cccc(C)c2)c1 | -1.31% |
| COc1ccc(CNS(=O)(=O)c2cc(-c3cc(C)no3)ccc2C(C)C)cc1 | 6.8% |
| NC(=O)Cc1ccc2c(c1)[nH]c1ccccc12 | 5.37% |
| O=C1CCC(Cc2ccccc2)N1 (stereo unspecified) | 0.74% |
| NC1=NN(c2cccc(C(=O)O)c2)C(=O)C1 | 3.9% |
| O=S(=O)(c1ccccc1)c1nc(-c2ccccc2)oc1NCCCN1CCOCC1 | -4.19% |
| CCn1c(=O)c(=O)[nH]c2c(=O)oc3ccc(S(=O)(=O)Nc4ccc(OC)cc4)cc3c21 | 1.48% |
| COc1cc(OC)cc(C(=O)NCCSCc2ccc(Cl)cc2)c1 | 2.62% |
| Cc1cc(=O)oc2cc(OC(C)C(=O)NCCc3ccc(S(N)(=O)=O)cc3)ccc12 (stereo unspecified) | -1.68% |
| COc1cc(/C=N/NC(=O)c2ccc(N3CCCC3=O)cc2)ccc1O | -0.72% |
| COc1cccc(C(=O)N/N=C(\C)c2cccc(NC(=O)c3ccc(F)cc3)c2)c1OC | -0.84% |
| COc1cc(C(=O)NN(CCC#N)C2=NS(=O)(=O)c3ccccc32)cc(OC)c1OC | 26.7% (active) |
| COc1ccc(S(=O)(=O)NC(C)c2ccccc2)cc1C(=O)N1CCCCC1 (stereo unspecified) | -0.07% |
| Cc1cc(C)cc(C(=O)OCC(=O)NCCNC(=O)COC(=O)c2cc(C)cc(C)c2)c1 | -1.1% |
| COC(=O)c1sc(NC(=O)c2csc3c2CCCC3)nc1C | 35.7% (active) |
| Cc1ccc(Sc2cc(C(=O)c3ccccc3C(=O)O)ccc2[N+](=O)[O-])cc1 | -2.36% |
| Cc1c(C(=O)N/N=C/c2ccccc2)[nH]c2c([N+](=O)[O-])cccc12 | 3.21% |

| SMILES | inhibition |
| --- | --- |
| COc1ccc(-c2cc(C(=O)N3CCN(c4ccc(F)cc4)CC3)no2)cc1 | -0.04% |
| Cc1ccc(C)c(NS(=O)(=O)c2c(C)[nH]c(C)c2C(=O)N2CCCCC2)c1 | 3.8% |
| O=C(Nc1cccnc1)c1cccc(S(=O)(=O)N2CCCC2)c1 | -0.49% |
| COc1ccc(-c2cc(=O)oc3cc(OC(C)C(=O)Nc4ccc(CN5CCOCC5)cc4)ccc23)cc1 (stereo unspecified) | -1.3% |
| COc1ccc(C)cc1NC(=O)CSc1ccc(Cl)cc1 | 1.35% |
| Cc1ccc(Nc2nc(-c3ccc(O)cc3O)cs2)nc1 | 28.1% (active) |
| O=C1CCC([N+](=O)[O-])C(c2ccccc2Br)N1 (stereo unspecified) | 78.7% (active) |
| COc1ccc(/C=N/Nc2nc(-c3ccc(C)cc3)c(C#N)c(=O)[nH]2)cc1 | -6.02% |
| CCCc1nc2ccccc2c(C(=O)OCC(=O)c2ccc3c(c2)NC(=O)CO3)c1CC | 10.5% |
| CCOC(=O)c1sc(NC(=O)c2sc(C)nc2C)nc1C | 9.21% |
| O=C(Nc1ccn(Cc2ccccc2)n1)c1cccc(F)c1 | 11.1% |
| CCN(CCCNC(=O)CCn1c(=O)[nH]c2ccsc2c1=O)c1ccccc1 | 0.39% |
| O=C(Nc1ccc2c(c1)OCCO2)C1CCCN(c2ncccn2)C1 (stereo unspecified) | 16.9% (active) |
| COc1ccc(OCCCC(=O)NCCc2ccccc2)cc1 | -4.96% |
| COc1ccc(N(CC(=O)NCC2CCCO2)C(=O)CCC(=O)Nc2nccs2)c(OC)c1 (stereo unspecified) | 1.16% |
| Cc1cc(C(=O)Cn2cnc3cc([N+](=O)[O-])ccc3c2=O)c(C)n1CC1CCCO1 (stereo unspecified) | -6.94% |
| O=C(c1ccccc1)N1CCN(C(=O)N2CCCCC2)CC1 | -0.28% |
| Cc1c(CNCCc2ccccc2)c(C(=O)O)c(C)n1-c1ccccc1 | 1.5% |
| CCC1(CC)NC(=O)N(Cc2nc3ccccc3s2)C1=O | 1.16% |
| Cc1nc2ccc(C(=O)N/N=C/c3ccc(O)cc3)cc2[nH]1 | 1.87% |
| Cc1cc(C)nc(N2CCC(C(=O)Nc3ccc4c(c3)OCCO4)CC2)n1 | 0.65% |
| COc1ccc(-n2nnnc2-c2nc3ccccc3s2)cc1 | 19.1% (active) |
| CCN(CC)C(=O)c1sc2nc(-c3ccccc3)ccc2c1N | 16.5% (active) |
| CCc1ccc(NC(=O)NC(C)c2ccc3c(c2)OCO3)cc1 (stereo unspecified) | 1.03% |
